# Measured values reported in PubChem BioAssay (EPA / NIEHS).
# “And” between values parts separate entries of the source, which are not always exact repeats. Equal values may be shown once. Results filed as inconclusive are left out. The source made the active and inactive calls. The calls were made as follows: active = hit-call score of the fitted dose curve at least 0.9, where 1 is the maximum; inconclusive = response in the unintended direction; inactive = score below 0.9.
# Key:
# [1] = target: human CYP4F12, CYP4F12 (gene 66002) (UniProt Q9HCS2); assay: NVS_ADME_hCYP4F12: NovaScreen (NVS) CYP450-related Enzyme Activity (ADME) Assay for human CYP4F12 (AID 2283111)
# Outline: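 Cell-free fluorescence assay of recombinant human CYP4F12 activity on a specific substrate, read 0.5 h after dosing. Primary screen in duplicate at 10 uM, then concentration series for actives; loss of signal fitted against acetonitrile negative control.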
# [2] = target: rat Monoamine Oxidase, MAO-B, Peripheral (MAOBP), Maob (gene 25750) (UniProt P19643); assay: NVS_ENZ_rMAOBP: NovaScreen (NVS) Enzymatic Assay for rat Monoamine Oxidase, MAO-B, Peripheral (MAOBP) (AID 2283242)
# [3] = target: rat Oxytocin Receptor (OXT), Oxtr (gene 25342) (UniProt P70536); assay: NVS_GPCR_rOXT: NovaScreen (NVS) G Protein-Coupled Receptor Assay for rat Oxytocin Receptor (OXT) (AID 2283330)
# Outline: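 Radioligand displacement on rat uterine membranes, 1 h incubation, filter-based scintillation counting. Chemicals were screened in duplicate at 25 uM, and those passing threshold were retested in concentration-response up to 50 uM. Loss of binding was fitted versus DMSO.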
# [4] = target: Norway rat Vesicular Monoamine Transporter (VMAT2), neurotransmitter transporter, Slc18a2 (gene 25549) (UniProt Q01827); assay: NVS_TR_rVMAT2: NovaScreen (NVS) Transporter Assay for Norway rat Vesicular Monoamine Transporter (VMAT2), neurotransmitter transporter (AID 2283376);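 also: actives lower the bound radioligand signal below the DMSO level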
# Outline: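 Radioligand displacement binding on rat forebrain tissue preparation, filter-based scintillation read-out 1 hour after dosing. Primary screen in duplicate at 25 uM, then concentration series for actives; loss of signal versus DMSO.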
# rat CYP2B1, gene 24300 = assay: NVS_ADME_rCYP2B1: NovaScreen (NVS) CYP450-related Enzyme Activity (ADME) Assay for rat CYP2B1 (AID 2283117)
# Outline: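 Recombinant rat CYP2B1 with fluorogenic substrate, read at 0.75 h. Primary screen in duplicate at 10 uM; compounds meeting threshold (e.g., 30% inhibition) re-run in concentration-response up to 20 uM. Fitted against acetonitrile control.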
# [5] = test system: rat Monoamine Oxidase, MAO-A, Central (MAOAC), gene 29253; assay: NVS_ENZ_rMAOAC: NovaScreen (NVS) Enzymatic Assay for rat Monoamine Oxidase, MAO-A, Central (MAOAC) (AID 2283243);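 also: potency refers to inhibition seen as signal drop below DMSO baseline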
# Outline: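 Rat brain tissue extract served as the cell-free enzyme source; activity was measured by radiometric scintillation counting 1.5 hours after compound addition. Loss of signal relative to DMSO baseline indicated inhibition; primary screen at 25 uM in duplicate.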
# PPP2CA (gene 5515) = PPP2CA (gene 5515) (UniProt P67775); assay: NVS_ENZ_hPPP2CA: NovaScreen (NVS) Enzymatic Assay for human Protein Phosphatase 2 Aatalytic subunit Alpha (PPP2CA) (AID 2283199)
# Outline: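 Recombinant human PPP2CA with fluorescent substrate; product separated from substrate by electrophoretic mobility shift, read 1.33 h after dosing. Duplicate single-point at 25 uM, then singleton concentration-response up to 50 uM; loss of signal versus DMSO.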
# [6] = target: human Neonicotinoid receptor (NNR), CHRNA2 (gene 1135) (UniProt Q15822); assay: NVS_LGIC_hNNR_NBungSens: NovaScreen (NVS) Ligand-Gated Ion Channel Assay for human Neonicotinoid receptor (NNR) (AID 2283313)
# Outline: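 Radioligand displacement on human neuroblastoma membranes, 2 h, filter-based scintillation counting. Primary screen in duplicate at 25 uM; chemicals passing threshold (e.g. 30% inhibition) run singleton concentration-response to 50 uM; loss of binding fitted versus DMSO.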
# [7] = target: human Acetylcholinesterase (AChE), ACHE (gene 43) (UniProt P22303); assay: NVS_ENZ_hAChE: NovaScreen (NVS) Enzymatic Assay for human Acetylcholinesterase (AChE) (AID 2283129)
# Outline: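 Cell-free colorimetric enzyme-activity assay; compounds read 0.33 hour after dosing, loss of signal vs DMSO baseline. Primary screen in duplicate at 25 uM single concentration, with active compounds retested in concentration series.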
# [8] = target: human Caspase 2 (CASP2), CASP2 (gene 835) (UniProt P42575); assay: NVS_ENZ_hCASP2: NovaScreen (NVS) Enzymatic Assay for human Caspase 2 (CASP2) (AID 2283135)
# Outline: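 E. coli-expressed enzyme in a cell-free protease assay, fluorescence read 1 h after dosing. Compounds at 25 uM in duplicate, with concentration-response up to 50 uM for hits; loss of signal against DMSO baseline.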
# [9] = target: human Fibroblast Growth Factor Receptor 1 (FGFR1), FGFR1 (gene 2260) (UniProt P11362); assay: NVS_ENZ_hFGFR1: NovaScreen (NVS) Enzymatic Assay for human Fibroblast Growth Factor Receptor 1 (FGFR1) (AID 2283159);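 as to AC50: hits lower the signal so potencies describe inhibitors of the kinase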
# Outline: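 Cell-free recombinant kinase with fluorescent substrate, product separated by electrophoretic mobility shift; read 1 hour after dosing, loss of signal relative to DMSO. Initial screen in duplicate at 25 uM, actives followed in concentration series.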
# [10] = target: human Phosphatase and Tensin Homolog (PTEN), PTEN (gene 5728) (UniProt P60484); assay: NVS_ENZ_hPTEN: NovaScreen (NVS) Enzymatic Assay for human Phosphatase and Tensin Homolog (PTEN) (AID 2283203)
# Outline: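 Cell-free recombinant human PTEN with fluorescent substrate; product separated by electrophoretic mobility shift and read by fluorescence 1 h after dosing. Primary screen in duplicate at 25 uM, actives followed in concentration series versus DMSO.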
# [11] = target: rat Acetylcholinesterase (AChE), Ache (gene 83817) (UniProt P37136); assay: NVS_ENZ_rAChE: NovaScreen (NVS) Enzymatic Assay for rat Acetylcholinesterase (AChE) (AID 2283233)
# Outline: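 Rat brain membrane acetylcholinesterase activity measured colorimetrically 0.33 h after compound addition, loss of signal relative to DMSO. Primary screen in duplicate at 25 uM; actives re-run as concentration-response with 50 uM top concentration.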
# [12] = target: bovine Gamma-Aminobutyric Acid Type A Receptor BDZ, alpha 1 site (GABARa1), GABRA1 (gene 780973) (UniProt P08219); assay: NVS_LGIC_bGABARa1: NovaScreen (NVS) Ligand-Gated Ion Channel Assay for bovine Gamma-Aminobutyric Acid Type A Receptor BDZ, alpha 1 site (GABARa1) (AID 2283321)
# Outline: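 Radioligand competition binding on bovine cortical membranes, 0.75 h, filter-based scintillation counting. Primary single concentration 25 uM in duplicate; actives rerun in concentration-response to 50 uM max. Loss of signal fitted versus DMSO.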
# [13] = target: human Caspase 10 (CASP10), CASP10 (gene 843) (UniProt Q92851); assay: NVS_ENZ_hCASP10: NovaScreen (NVS) Enzymatic Assay for human Caspase 10 (CASP10) (AID 2283133)
# Outline: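 Recombinant human caspase-10 from E. coli, cell-free fluorogenic substrate assay read 1 h after dosing. Primary duplicate screen at 25 uM; hits (e.g. ≥30% inhibition) run singly in concentration-response up to 50 uM, normalised to DMSO.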
# [14] = target: human AMP-activated Protein Kinase, alpha 1 (AMPKa1), PRKAA1 (gene 5562) (UniProt Q13131); assay: NVS_ENZ_hAMPKa1: NovaScreen (NVS) Enzymatic Assay for human AMP-activated Protein Kinase, alpha 1 (AMPKa1) (AID 2283130)
# Outline: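 Recombinant human AMPKα1 activity was measured cell-free by fluorescent substrate conversion with electrophoretic mobility-shift separation, 1 h after dosing. Duplicate single-point screening was at 25 uM; actives (≥30% inhibition) were retested in concentration-response up to 50 uM.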
# [15] = target: human Aurora Kinase A - serine/threonine-protein Kinase 6 (AurA), AURKA (gene 6790) (UniProt O14965); assay: NVS_ENZ_hAurA: NovaScreen (NVS) Enzymatic Assay for human Aurora Kinase A - serine/threonine-protein Kinase 6 (AurA) (AID 2283142)
# Outline: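 Cell-free enzymatic assay with human Aurora A, 1 hour after dosing. Fluorescent substrate turnover detected after electrophoretic mobility shift separation of substrate and product. Screened at 25 uM, actives retested in concentration-response up to 50 uM.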
# [16] = target: human Epidermal Growth Factor Receptor (EGFR), EGFR (gene 1956) (UniProt P00533); assay: NVS_ENZ_hEGFR: NovaScreen (NVS) Enzymatic Assay for human Epidermal Growth Factor Receptor (EGFR) (AID 2283151)
# Outline: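 Cell-free kinase assay, fluorescence plus electrophoretic mobility shift separating substrate and product, read 1 hour after dosing; loss of signal vs DMSO. Duplicate screen at 25 uM, then concentration-response to 50 uM.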
# [17] = target: human p21 Activated Kinase 4 (PAK4), PAK4 (gene 10298) (UniProt O96013); assay: NVS_ENZ_hPAK4: NovaScreen (NVS) Enzymatic Assay for human p21 Activated Kinase 4 (PAK4) (AID 2283189)
# Outline: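 Cell-free recombinant human PAK4 activity assay; fluorescent substrate and product separated by electrophoretic mobility shift, read 1 h after dosing. Initially tested in duplicate at 25 uM, relative to DMSO baseline.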
# [18] = target: human Tyrosine Protein Kinase Receptor Tie-2 (Tie2), TEK (gene 7010) (UniProt Q02763); assay: NVS_ENZ_hTie2: NovaScreen (NVS) Enzymatic Assay for human Tyrosine Protein Kinase Receptor Tie-2 (Tie2) (AID 2283225)
# Outline: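 Recombinant human Tie2 kinase activity was read cell-free by fluorescence with electrophoretic mobility shift, 1 hour after dosing. The screen used 25 uM in duplicate, then concentration-response up to 50 uM. Signal loss was scored against DMSO.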
# [19] = target: human Ephrin type-B Receptor 2 (EphB2), EPHB2 (gene 2048) (UniProt P29323); assay: NVS_ENZ_hEphB2: NovaScreen (NVS) Enzymatic Assay for human Ephrin type-B Receptor 2 (EphB2) (AID 2283156)
# Outline: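 Recombinant kinase with fluorescent substrate, product separated by electrophoretic mobility shift, read 1 h after dosing. Duplicate 25 uM screen, then singleton concentration-response to 50 uM max; loss of signal versus DMSO.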
# [20] = target: human Raf-1 Proto-Oncogene, serine/threonine Kinase (RAF1), RAF1 (gene 5894) (UniProt P04049); assay: NVS_ENZ_hRAF1: NovaScreen (NVS) Enzymatic Assay for human Raf-1 Proto-Oncogene, serine/threonine Kinase (RAF1) (AID 2283216)
# Outline: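 Cell-free recombinant kinase with specific fluorescent substrate, product separated by electrophoretic mobility shift; read 1 h after dosing. Primary screen at 25 uM in duplicate; hits then run in concentration-response up to 50 uM, fitted as loss of signal versus DMSO.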
# [21] = target: rat Monoamine Oxidase, MAO-B, Central (MAOBC), Maob (gene 25750) (UniProt P19643); assay: NVS_ENZ_rMAOBC: NovaScreen (NVS) Enzymatic Assay for rat Monoamine Oxidase, MAO-B, Central (MAOBC) (AID 2283238)
# Outline: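 MAO-B activity in rat brain tissue preparation, cell-free, measured radiometrically by scintillation counting 1.17 h after dosing. Screened in duplicate at 25 uM; actives then in concentration-response up to 50 uM. Loss of signal versus DMSO scored.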
# [22] = target: Protein deacetylase HDAC6 (Homo sapiens) (UniProt Q9UBN7); assay: NVS_ENZ_hHDAC6: NovaScreen (NVS) Enzymatic Assay for human Histone Deacetylase 6 (HDAC6) (AID 2283164)
# Outline: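 Recombinant human HDAC6 with fluorescent substrate, 1 h; product separated from substrate by electrophoretic mobility shift. Primary screen in duplicate at 25 uM; actives retested singly in concentration-response up to 50 uM, fitted relative to DMSO.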
# [23] = target: human IkappaB Kinase alpha (IKKa), CHUK (gene 1147) (UniProt O15111); assay: NVS_ENZ_hIKKa: NovaScreen (NVS) Enzymatic Assay for human IkappaB Kinase alpha (IKKa) (AID 2283167)
# Outline: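 Cell-free recombinant human IKKa with fluorescent substrate, product separated by electrophoretic mobility shift; read 1 hour after dosing. Primary screen duplicate at 25 uM, actives then concentration-response up to 50 uM; loss of signal relative to DMSO.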
# Chain of human AMP-activated Protein Kinase, alpha 1 (AMPKa1), PRKAA1 (gene 5562) (Q13131 whole entry, looked up): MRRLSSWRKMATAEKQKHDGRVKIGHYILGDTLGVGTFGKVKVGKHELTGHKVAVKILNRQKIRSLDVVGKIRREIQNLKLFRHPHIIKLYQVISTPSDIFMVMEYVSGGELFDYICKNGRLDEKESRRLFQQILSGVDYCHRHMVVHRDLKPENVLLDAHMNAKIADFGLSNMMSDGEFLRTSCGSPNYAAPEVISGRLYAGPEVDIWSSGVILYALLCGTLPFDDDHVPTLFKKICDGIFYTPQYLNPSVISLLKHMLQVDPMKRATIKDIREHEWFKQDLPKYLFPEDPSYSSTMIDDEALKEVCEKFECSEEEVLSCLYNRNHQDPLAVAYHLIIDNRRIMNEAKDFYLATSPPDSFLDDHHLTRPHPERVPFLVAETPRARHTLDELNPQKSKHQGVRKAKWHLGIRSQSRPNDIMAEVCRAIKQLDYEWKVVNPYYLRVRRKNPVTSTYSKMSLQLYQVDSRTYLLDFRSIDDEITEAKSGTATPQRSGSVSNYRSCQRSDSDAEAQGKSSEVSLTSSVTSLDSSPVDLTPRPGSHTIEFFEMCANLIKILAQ
# Chain of human Aurora Kinase A - serine/threonine-protein Kinase 6 (AurA), AURKA (gene 6790) (O14965 whole entry, looked up): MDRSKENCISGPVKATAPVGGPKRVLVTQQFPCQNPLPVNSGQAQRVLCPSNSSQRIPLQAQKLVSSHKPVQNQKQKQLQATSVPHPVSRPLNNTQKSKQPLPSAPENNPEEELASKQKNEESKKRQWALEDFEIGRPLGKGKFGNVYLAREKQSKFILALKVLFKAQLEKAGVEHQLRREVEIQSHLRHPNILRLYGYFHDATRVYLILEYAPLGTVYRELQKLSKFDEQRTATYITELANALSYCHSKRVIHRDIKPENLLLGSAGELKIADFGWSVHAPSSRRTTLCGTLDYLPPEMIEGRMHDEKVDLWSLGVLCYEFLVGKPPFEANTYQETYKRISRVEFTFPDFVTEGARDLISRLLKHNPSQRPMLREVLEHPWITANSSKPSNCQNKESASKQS
# Chain of human Fibroblast Growth Factor Receptor 1 (FGFR1), FGFR1 (gene 2260) (P11362 whole entry, looked up): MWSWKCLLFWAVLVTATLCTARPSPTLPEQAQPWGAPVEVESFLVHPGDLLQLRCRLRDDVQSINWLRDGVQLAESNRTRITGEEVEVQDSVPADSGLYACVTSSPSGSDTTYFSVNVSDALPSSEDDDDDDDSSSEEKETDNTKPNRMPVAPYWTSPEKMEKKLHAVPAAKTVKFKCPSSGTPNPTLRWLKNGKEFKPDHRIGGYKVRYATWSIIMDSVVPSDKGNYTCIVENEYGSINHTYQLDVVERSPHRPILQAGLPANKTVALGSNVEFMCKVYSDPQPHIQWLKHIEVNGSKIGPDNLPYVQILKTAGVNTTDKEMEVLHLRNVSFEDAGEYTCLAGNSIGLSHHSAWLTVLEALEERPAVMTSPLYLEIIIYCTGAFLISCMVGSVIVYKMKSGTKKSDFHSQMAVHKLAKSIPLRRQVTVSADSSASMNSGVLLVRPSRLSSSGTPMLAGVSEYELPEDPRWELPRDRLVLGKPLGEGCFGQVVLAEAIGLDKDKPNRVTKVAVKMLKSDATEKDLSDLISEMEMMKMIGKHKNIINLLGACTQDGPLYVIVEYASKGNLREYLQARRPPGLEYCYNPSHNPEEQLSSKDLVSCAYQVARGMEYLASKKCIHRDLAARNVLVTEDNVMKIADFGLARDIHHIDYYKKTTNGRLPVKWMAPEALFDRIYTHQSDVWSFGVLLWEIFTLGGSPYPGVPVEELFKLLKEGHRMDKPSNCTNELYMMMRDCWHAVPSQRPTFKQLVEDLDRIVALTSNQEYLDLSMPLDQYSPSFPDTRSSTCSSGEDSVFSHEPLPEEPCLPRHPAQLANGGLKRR
# Chain of human Acetylcholinesterase (AChE), ACHE (gene 43) (P22303 whole entry, looked up): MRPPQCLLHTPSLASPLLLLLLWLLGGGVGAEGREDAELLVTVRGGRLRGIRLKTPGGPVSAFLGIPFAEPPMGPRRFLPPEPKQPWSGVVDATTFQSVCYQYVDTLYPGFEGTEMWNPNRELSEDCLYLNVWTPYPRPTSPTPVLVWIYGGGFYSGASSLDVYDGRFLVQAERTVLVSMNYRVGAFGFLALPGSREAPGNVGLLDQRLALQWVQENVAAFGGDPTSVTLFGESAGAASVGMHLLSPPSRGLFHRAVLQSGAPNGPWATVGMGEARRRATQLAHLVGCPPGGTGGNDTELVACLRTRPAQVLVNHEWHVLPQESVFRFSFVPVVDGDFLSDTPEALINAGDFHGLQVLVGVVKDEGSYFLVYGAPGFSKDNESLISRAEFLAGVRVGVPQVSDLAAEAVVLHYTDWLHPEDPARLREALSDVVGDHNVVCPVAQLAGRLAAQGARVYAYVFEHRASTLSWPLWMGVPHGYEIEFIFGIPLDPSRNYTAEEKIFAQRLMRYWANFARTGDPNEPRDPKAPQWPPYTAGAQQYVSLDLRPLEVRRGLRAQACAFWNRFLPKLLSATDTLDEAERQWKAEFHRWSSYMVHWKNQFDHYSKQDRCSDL
# Chain of Norway rat Vesicular Monoamine Transporter (VMAT2), neurotransmitter transporter, Slc18a2 (gene 25549) (Q01827 whole entry, looked up): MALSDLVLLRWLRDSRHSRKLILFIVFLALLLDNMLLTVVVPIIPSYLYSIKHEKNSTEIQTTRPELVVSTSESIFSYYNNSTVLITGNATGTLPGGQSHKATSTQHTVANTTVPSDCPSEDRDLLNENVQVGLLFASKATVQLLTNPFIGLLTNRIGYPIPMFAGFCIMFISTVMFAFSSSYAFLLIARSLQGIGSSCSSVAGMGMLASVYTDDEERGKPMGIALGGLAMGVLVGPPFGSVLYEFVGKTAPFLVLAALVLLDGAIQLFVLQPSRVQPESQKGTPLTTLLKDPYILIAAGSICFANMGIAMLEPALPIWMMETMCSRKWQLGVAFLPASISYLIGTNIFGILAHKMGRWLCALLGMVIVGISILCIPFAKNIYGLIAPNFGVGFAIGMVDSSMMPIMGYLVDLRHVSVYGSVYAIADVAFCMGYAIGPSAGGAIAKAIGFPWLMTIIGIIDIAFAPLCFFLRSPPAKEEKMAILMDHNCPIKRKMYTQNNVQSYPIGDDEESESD
# Chain of human Neonicotinoid receptor (NNR), CHRNA2 (gene 1135) (Q15822 whole entry, looked up): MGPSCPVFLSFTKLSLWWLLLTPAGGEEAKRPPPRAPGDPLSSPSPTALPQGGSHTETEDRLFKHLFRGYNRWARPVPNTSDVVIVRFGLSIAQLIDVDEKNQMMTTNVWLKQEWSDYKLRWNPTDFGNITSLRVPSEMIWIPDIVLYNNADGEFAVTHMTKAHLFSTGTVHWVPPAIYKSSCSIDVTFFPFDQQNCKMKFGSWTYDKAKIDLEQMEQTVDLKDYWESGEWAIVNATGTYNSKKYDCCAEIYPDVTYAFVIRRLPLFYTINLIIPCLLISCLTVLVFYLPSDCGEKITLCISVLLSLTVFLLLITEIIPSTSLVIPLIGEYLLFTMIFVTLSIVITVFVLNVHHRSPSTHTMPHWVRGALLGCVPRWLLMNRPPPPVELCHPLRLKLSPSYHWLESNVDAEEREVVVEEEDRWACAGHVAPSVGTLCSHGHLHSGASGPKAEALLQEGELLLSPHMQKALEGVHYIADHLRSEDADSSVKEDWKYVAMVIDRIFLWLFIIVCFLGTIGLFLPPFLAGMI
# Chain of human CYP4F12, CYP4F12 (gene 66002) (Q9HCS2 whole entry, looked up): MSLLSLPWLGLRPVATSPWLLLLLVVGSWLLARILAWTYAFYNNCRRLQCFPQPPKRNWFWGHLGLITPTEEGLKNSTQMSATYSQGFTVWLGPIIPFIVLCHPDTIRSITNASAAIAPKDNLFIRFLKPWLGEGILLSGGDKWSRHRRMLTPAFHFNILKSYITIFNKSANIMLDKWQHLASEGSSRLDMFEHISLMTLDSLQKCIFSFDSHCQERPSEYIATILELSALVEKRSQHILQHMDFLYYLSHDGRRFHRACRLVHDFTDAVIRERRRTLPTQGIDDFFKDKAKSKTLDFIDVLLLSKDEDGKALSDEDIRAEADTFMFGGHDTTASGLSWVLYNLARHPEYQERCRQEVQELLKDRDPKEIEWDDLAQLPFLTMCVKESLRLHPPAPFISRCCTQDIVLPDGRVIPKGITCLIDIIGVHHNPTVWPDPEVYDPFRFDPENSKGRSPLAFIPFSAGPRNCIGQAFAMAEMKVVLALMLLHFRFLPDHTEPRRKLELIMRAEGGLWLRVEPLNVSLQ
# Chain of human Ephrin type-B Receptor 2 (EphB2), EPHB2 (gene 2048) (P29323 whole entry, looked up): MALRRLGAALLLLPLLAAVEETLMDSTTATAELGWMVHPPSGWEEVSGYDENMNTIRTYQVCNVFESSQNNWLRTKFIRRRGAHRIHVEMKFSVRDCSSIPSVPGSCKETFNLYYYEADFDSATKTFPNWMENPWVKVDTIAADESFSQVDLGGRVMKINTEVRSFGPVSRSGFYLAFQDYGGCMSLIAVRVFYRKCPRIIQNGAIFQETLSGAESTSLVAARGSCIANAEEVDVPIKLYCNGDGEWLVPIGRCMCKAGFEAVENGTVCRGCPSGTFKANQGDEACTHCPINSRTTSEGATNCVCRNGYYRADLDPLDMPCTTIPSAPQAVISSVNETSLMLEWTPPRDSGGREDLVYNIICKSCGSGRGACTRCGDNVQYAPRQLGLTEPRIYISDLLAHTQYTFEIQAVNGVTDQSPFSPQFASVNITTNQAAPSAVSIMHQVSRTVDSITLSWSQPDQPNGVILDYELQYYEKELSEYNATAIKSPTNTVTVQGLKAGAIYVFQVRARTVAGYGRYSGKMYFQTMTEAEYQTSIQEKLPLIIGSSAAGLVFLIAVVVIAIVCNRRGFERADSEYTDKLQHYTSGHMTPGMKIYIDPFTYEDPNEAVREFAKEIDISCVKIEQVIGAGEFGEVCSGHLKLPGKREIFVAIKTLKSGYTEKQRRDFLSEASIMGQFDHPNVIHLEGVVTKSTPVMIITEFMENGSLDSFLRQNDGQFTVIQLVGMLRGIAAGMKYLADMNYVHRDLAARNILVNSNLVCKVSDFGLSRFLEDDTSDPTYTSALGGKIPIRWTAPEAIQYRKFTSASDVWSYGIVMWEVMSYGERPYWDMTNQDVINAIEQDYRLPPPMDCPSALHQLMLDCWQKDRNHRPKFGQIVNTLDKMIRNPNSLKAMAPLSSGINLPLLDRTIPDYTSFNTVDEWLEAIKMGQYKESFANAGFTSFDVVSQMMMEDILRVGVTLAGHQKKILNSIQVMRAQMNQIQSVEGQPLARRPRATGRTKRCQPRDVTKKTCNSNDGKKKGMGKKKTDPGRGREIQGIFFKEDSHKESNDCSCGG
smiles,measurement,setting,value
Cc1occc1C(=O)Nc1ccc(C(=O)N2CCC(F)(F)/C(=C\C(=O)N3CCC(N4CCCCC4)CC3)c3ccccc32)cc1,AC50,[1],1.24 µM (active)
same,AC50,[2],9.05 µM (active)
same,AC50,[3],0.119 µM (active)
same,AC50,[4],5.73 µM (active)
C#C[C@]1(O)CC[C@H]2[C@@H]3CCc4cc(O)ccc4[C@H]3CC[C@@]21C,AC50,"rat CYP2B1, gene 24300",2.5 µM (active) and 4.16 µM (active) and 1.77 µM (active)
same,outcome,[5],inactive
Cc1cc(O)cc(C)c1Cl,AC50,"rat CYP2B1, gene 24300",16.7 µM (active)
CN1CCC[C@H]1c1cccnc1,outcome,[1],inactive
same,outcome,PPP2CA (gene 5515),inactive
same,AC50,[6],1.3 µM (active)
CC(=O)O[C@]1(C(C)=O)CC[C@H]2[C@@H]3C=C(Cl)C4=CC(=O)[C@@H]5C[C@@H]5[C@]4(C)[C@H]3CC[C@@]21C,outcome,"rat CYP2B1, gene 24300",inactive
CS(=O)(=O)c1ccc([C@@H](CC2CCCC2)C(=O)Nc2cnccn2)cc1Cl,outcome,[7],inactive
same,AC50,[4],7.12 µM (active)
NC(=O)N(O)[C@@H]1C=C[C@H](Oc2cccc(Oc3ccc(F)cc3)c2)C1,outcome,[7],inactive
same,outcome,[8],inactive
same,outcome,[9],inactive
same,outcome,[10],inactive
same,outcome,[11],inactive
same,AC50,[6],41.2 µM (active)
same,outcome,[12],inactive
COCCOc1cc2cc(C(=O)NC3CCN(C(C)C)CC3)n(CC(=O)Nc3ccc(Cl)cn3)c2cn1,AC50,[7],29 µM (active)
same,AC50,[11],19 µM (active)
O=C1CCC(C2CCCCC2)CC1,outcome,[13],inactive
O=C(Oc1ccccc1)c1cccc(C(=O)Oc2ccccc2)c1,outcome,[14],inactive
same,outcome,[15],inactive
same,outcome,[16],inactive
same,outcome,[9],inactive
same,outcome,[17],inactive
same,outcome,[10],inactive
same,outcome,[18],inactive
Cc1[nH]nc2c1N=C(c1ccccc1Cl)c1cc([N+](=O)[O-])ccc1N2,AC50,[14],17 µM (active)
same,AC50,[15],0.00702 µM (active)
same,outcome,[19],inactive
same,AC50,[9],41.4 µM (active)
same,AC50,[17],9.53 µM (active)
same,AC50,[12],2.29 µM (active)
O=C(O)c1ccccc1C(c1ccc(O)cc1)c1ccc(O)cc1,outcome,[14],inactive
same,outcome,[20],inactive
same,outcome,[21],inactive
CCCCCCCC/C=C\CCCCCCCC(=O)OC[C@@H](O)[C@H]1OC[C@H](O)[C@H]1O,outcome,[14],inactive
same,outcome,[15],inactive
same,outcome,[16],inactive
same,AC50,[19],6.52 µM (active)
same,outcome,[9],inactive
same,outcome,[22],inactive
same,outcome,[23],inactive
same,outcome,[2],inactive
